A selection: hits, their analogues and other compounds. The true share with any hit is near 3.4%.
LMP1 NFkB inh: inhibitors of Epstein-Barr LMP1-induced NF-kappaB reporter | inhibition, % at 12.5 µM | AID 504558 | LMP1-induced NF-kappaB luciferase reporter cells, luminescence | actives 0.69% (n = 350,000); in the data active = inhibition above about 41%; inconclusive = no clear call, values can overlap the other calls;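 also: 0% = neutral control wells and 100% = reference inhibitor control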
Shn3 inh set2: reduces Shn3 3'UTR luciferase signal in osteoblasts; Clone20 osteoblast Shn3 3'UTR firefly luciferase, 24 h; inhibition, % at 12.5 µM; actives 0.52% (n = 360,000); AID 588674;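 active = mean inhibition of at least 75% with every replicate also reaching 75%; inconclusive = mean inhibition at least 75% but some replicate below; inactive = mean inhibition below 75%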;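 also: 0% = median of neutral control wells and 100% = pilot-screen positive control compound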
TWEAK-Fn14 inh: blocks TWEAK-Fn14 interaction in a reporter cell assay | TWEAK-stimulated Fn14 reporter cells, luciferase luminescence, 8 h | inhibition, % at 10 µM | actives 2% (n = 360,000) | AID 1159606; in the data active = inhibition above about 50%
MITF TRPM1 inh: inhibitors of MITF-driven TRPM1 promoter in melanoma cells | actives 0.83% (n = 330,000) | AID 488899 | inhibition, % at 12.5 µM | SK-MEL-5 TRPM1 promoter luciferase, 24 h;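 active = mean inhibition across replicates of 60% or more, whatever share of single replicates reaches that level; inconclusive = some that reach 60%, reason not given; inactive = mean inhibition across replicates below 60%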
HIF-2a inh: inhibitors of HIF-2a; actives 0.72% (n = 360,000); inhibition, % at 18.8 µM; AID 624352; 786-0 RCC cells HIF-2a reporter, luciferase luminescence, overnight;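 active = inhibition of the luminescence signal of 40% or more relative to plate controls, in a single-dose primary screen at 18.75 µM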
TROY NFkB inh: blocks TROY-dependent signaling in reporter cells. actives 0.98% (n = 360,000). inhibition, % at 10 µM. AID 1347056. Q293 LMP1-TROYcd NF-kB luciferase reporter, 4 h;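 active = compounds whose plate-normalised and pattern-corrected inhibition of the luciferase reporter signal at the single screening dose is 50% or more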
Mdm2 MdmX conf: Mdm2/MdmX (human) interaction inhibition, confirmed | shares compounds with HIF-2a inh | SaOS-2 split-luciferase Mdm2/MdmX complementation, luminescence | inhibition, % at 8 µM | actives 99% (n = 740) | AID 504601;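 active = mean inhibition of the luminescence signal across two replicates at or above 26 percent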
HIF-2a inh conf: confirmation of HIF-2a inhibitors. shares compounds with HIF-2a inh. 786-0 RCC cells, HIF-2a luciferase reporter luminescence, overnight. inhibition, % at 18.8 µM. actives 56% (n = 1,800);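 active = mean inhibition across four replicates of at least 40 percent at the single tested concentration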
HIF-1a cs: counter-screen for HIF-2a inhibitors: HIF-1a inhibition in MiaPaCa-2 cells | shares compounds with HIF-2a inh | MiaPaCa-2 HIF-1a luciferase reporter, desferoxamine, overnight | inhibition, % at 18.8 µM | actives 72% (n = 1,800);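 active = mean inhibition of the reporter signal across four replicates at the single tested dose of 50% or more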
* = called active by the depositor.

What do the screens show for `Cc1cc(C)c(C#N)c(Sc2nc(C)c([N+](=O)[O-])c(C)c2C#N)n1`?
Shn3 inh set2: 40; TWEAK-Fn14 inh: 82*; HIF-2a inh: 90*; TROY NFkB inh: 49; HIF-2a inh conf: 26; HIF-1a cs: 40

Results for O=C(Oc1ccc(F)cc1)c1cccnc1 ?
LMP1 NFkB inh: -1; Shn3 inh set2: 5; TWEAK-Fn14 inh: 1; MITF TRPM1 inh: -8; HIF-2a inh: 7; TROY NFkB inh: 5

What do the screens show for `COc1cccc2sc(N(CCN(C)C)C(=O)/C=C/c3cccs3)nc12`?
LMP1 NFkB inh: 1; Shn3 inh set2: -2; TWEAK-Fn14 inh: 17; MITF TRPM1 inh: 47; HIF-2a inh: 23; TROY NFkB inh: 14

Results for O=[N+]([O-])c1ccc(Oc2cccc(Br)c2)c2ccncc12 ?
LMP1 NFkB inh: 3; Shn3 inh set2: -13; TWEAK-Fn14 inh: 35; MITF TRPM1 inh: 13; HIF-2a inh: 45*; TROY NFkB inh: 27; HIF-2a inh conf: 29; HIF-1a cs: 77*

What do the screens show for `CC(C)c1cccc(O)c(=O)c1`?
LMP1 NFkB inh: 32; Shn3 inh set2: 24; TWEAK-Fn14 inh: 7; HIF-2a inh: 5; TROY NFkB inh: -6; Mdm2 MdmX conf: 97*

What do the screens show for `CN(C)c1nc(N)c(C#N)c(C#N)c1C#N`?
LMP1 NFkB inh: 5; Shn3 inh set2: -12; TWEAK-Fn14 inh: -3; MITF TRPM1 inh: -16; HIF-2a inh: 0; TROY NFkB inh: 2

Results for COc1ccc(C(O)c2nc(-c3ccc(Cl)cc3)cs2)cc1 (stereo not drawn) ?
Shn3 inh set2: 16; TWEAK-Fn14 inh: 7; HIF-2a inh: -81; TROY NFkB inh: -10

What do the screens show for `COc1cc(CNC2CCCC2)cc(Cl)c1OCc1ccccc1Cl`?
LMP1 NFkB inh: -19; Shn3 inh set2: 34; TWEAK-Fn14 inh: -65; MITF TRPM1 inh: 82*; HIF-2a inh: 82*; TROY NFkB inh: -9; HIF-2a inh conf: 7; HIF-1a cs: 107*

Results for CC(C)C(=O)N1CCN(c2ccc(NC(=O)c3ccc([N+](=O)[O-])o3)cc2Cl)CC1 ?
LMP1 NFkB inh: -37; Shn3 inh set2: 96*; TWEAK-Fn14 inh: 18; MITF TRPM1 inh: 85*; HIF-2a inh: 91*; TROY NFkB inh: 25; HIF-2a inh conf: 80*; HIF-1a cs: 99*

Results for Cc1ccc(N(CC(=O)NCc2ccc(F)cc2)C(=O)c2snc(C(N)=O)c2N)cc1C ?
LMP1 NFkB inh: -13; Shn3 inh set2: 7; TWEAK-Fn14 inh: 1; MITF TRPM1 inh: 10; HIF-2a inh: 2; TROY NFkB inh: -5

What do the screens show for `COCC(=O)Nc1ccc2c(c1)[C@@H]1C[C@H](CC(=O)OC)O[C@@H](CO)[C@@H]1O2`?
LMP1 NFkB inh: 3; Shn3 inh set2: 5; TWEAK-Fn14 inh: 24; HIF-2a inh: -4; TROY NFkB inh: -6

What do the screens show for `CC(=O)Nc1ccc(OCc2cccc3ccccc23)cc1`?
LMP1 NFkB inh: 9; Shn3 inh set2: 10; TWEAK-Fn14 inh: -29; MITF TRPM1 inh: 3; HIF-2a inh: 88*; TROY NFkB inh: -88; HIF-2a inh conf: 97*; HIF-1a cs: 90*

What do the screens show for `Cc1nonc1C(=O)N1CCCC(Nc2ccc(C(C)C)cc2)C1` (stereo not drawn)?
LMP1 NFkB inh: -1; Shn3 inh set2: 5; TWEAK-Fn14 inh: 3; MITF TRPM1 inh: -7; HIF-2a inh: -17; TROY NFkB inh: 8

What do the screens show for `COc1cc(N)ccc1Nc1c2ccccc2nc2ccccc12`?
Shn3 inh set2: 38; TWEAK-Fn14 inh: -29; HIF-2a inh: 18; TROY NFkB inh: -8

How did COc1ccc(C(=O)c2ccc(CC(=O)O)s2)cc1 do in these assays?
LMP1 NFkB inh: 9; Shn3 inh set2: 38; TWEAK-Fn14 inh: 50; MITF TRPM1 inh: 20; HIF-2a inh: 59*; TROY NFkB inh: 9; HIF-2a inh conf: 66*; HIF-1a cs: 61*

Results for CC(C)CN(Cc1cc(=O)oc2cc(-c3ccccc3)c(O)cc12)CC(C)C ?
LMP1 NFkB inh: -8; Shn3 inh set2: 14; TWEAK-Fn14 inh: 0; MITF TRPM1 inh: 3; HIF-2a inh: 9; TROY NFkB inh: 18

Results for Cc1cc(C=C2C(=O)c3ccccc3C2=O)c(C)n1-c1ccc(Cl)cc1 ?
LMP1 NFkB inh: -6; Shn3 inh set2: -23; TWEAK-Fn14 inh: 11; MITF TRPM1 inh: -51; HIF-2a inh: -41; TROY NFkB inh: -36

What do the screens show for `C=CS(=O)(=O)c1ccc(Oc2ccc(S(=O)(=O)C=C)cc2)cc1`?
LMP1 NFkB inh: inconclusive; Shn3 inh set2: 96*; TWEAK-Fn14 inh: 102*; MITF TRPM1 inh: 89*; HIF-2a inh: 90*; TROY NFkB inh: 63*; HIF-2a inh conf: 90*; HIF-1a cs: 106*

Results for O=C(Cn1cc(/C=C\[N+](=O)[O-])c2ccccc21)Nc1ccccc1 ?
LMP1 NFkB inh: 19; Shn3 inh set2: 95*; TWEAK-Fn14 inh: -1; MITF TRPM1 inh: 91*; HIF-2a inh: 96*; TROY NFkB inh: 6; HIF-2a inh conf: 25; HIF-1a cs: 106*

How did CCOC(=O)C(=Cc1ccc(OCc2ccc([N+](=O)[O-])cc2)c(OC)c1)C(=O)OCC do in these assays?
LMP1 NFkB inh: -7; Shn3 inh set2: 84; TWEAK-Fn14 inh: 58*; MITF TRPM1 inh: 4; HIF-2a inh: 93*; TROY NFkB inh: 30; HIF-2a inh conf: 98*; HIF-1a cs: 108*

How did O=C(NNC(=S)Nc1cccc(C(F)(F)F)c1)c1ccccc1Cl do in these assays?
LMP1 NFkB inh: 1; Shn3 inh set2: 3; TWEAK-Fn14 inh: -2; MITF TRPM1 inh: -1; HIF-2a inh: -72; TROY NFkB inh: -20

What do the screens show for `COC(=O)c1cccc(-c2noc(-c3ccccc3F)n2)c1`?
LMP1 NFkB inh: 38; Shn3 inh set2: -29; TWEAK-Fn14 inh: -35; MITF TRPM1 inh: -15; HIF-2a inh: 52*; TROY NFkB inh: -15; HIF-2a inh conf: 65*; HIF-1a cs: -107

Results for C/C(=N\Nc1ccc([N+](=O)[O-])cc1)c1ccc(C#N)cc1 ?
LMP1 NFkB inh: -6; Shn3 inh set2: 0; TWEAK-Fn14 inh: -61; MITF TRPM1 inh: -17; HIF-2a inh: -11; TROY NFkB inh: -12

Bioassay records (PubChem)
